A selection: hits, their analogues and other compounds. The true share with any hit is near 21%.
IL1B secr inh: blocks inflammasome-driven IL-1 beta release | THP-1 LPS/ATP IL-1B secretion, AlphaLISA, 16 h; hits give low values | activity change, % at 57.5 µM | 360,000 tested, 4.7% active | AID 743279; in the data active = activity change below about -50%; inconclusive = mostly about -30% to -49%
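Secreted IL-1B measured by AlphaLISA bead assay after 16 h compound exposure of THP-1 cells; compounds (final up to 57.5 uM) added 1 h before LPS (250 ng/mL) and ATP (1.25 mM) stimulation; lower signal means less secretion.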
Gal4-VP16 FLuc: counter-screen for ROR gamma inhibitors: Gal4-VP16 reporter. Drosophila S2 Gal4-VP16 UAS-luciferase, luminescence, 20 h. Potency, µM (top dose mostly 53.6 µM), without a hit: at the highest dose activity, negative = inhibition, hits mostly inhibitors. 310,000 tested, 3.5% active. AID 2546;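 note: Gal4-VP16 expression switched on by copper sulfate through the metallothionein promoter; potency is the fitted concentration of half-maximal effect; nearly all actives have a fitted effect of over 50% in size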
DT40 TDP1 CPT: growth inhibition of DT40 Tdp1-/-;hTDP1 cells with camptothecin (screen for TDP1 inhibitors) | chicken DT40 Tdp1-/-;hTDP1 cells + 20 nM CPT, ATP luminescence, 48 h | Potency, µM (highest dose often 46.2 µM), inactives show at the top dose activity change, negative = growth inhibition, hits mostly inhibitors | 420,000 tested, 12% active | AID 686979; note: potency is the fitted concentration of half-maximal effect; nearly all actives have a fitted effect of over 55% in size
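Chicken DT40 Tdp1-/- cells stably complemented with human TDP1 were seeded at 400 cells/well in medium containing 20 nM camptothecin, exposed to pin-transferred compounds, and grown at 37 °C for at least 48 hr. Viability was read as ATP luminescence.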
RORgamma inh: ROR gamma (mouse) transcription inhibition; Drosophila S2 Gal4-RORgamma UAS-luciferase reporter, 20 h; Potency, µM (doses to about 53.6 µM), without a hit: at the top dose activity change, negative = inhibition, most hits filed as inhibitors; 310,000 tested, 5.4% active; note: potency is the fitted concentration of half-maximal effect; nearly all actives have a fitted effect of over 60% in size
Target sequence (P51450 whole entry, looked up, the tested form may be a part): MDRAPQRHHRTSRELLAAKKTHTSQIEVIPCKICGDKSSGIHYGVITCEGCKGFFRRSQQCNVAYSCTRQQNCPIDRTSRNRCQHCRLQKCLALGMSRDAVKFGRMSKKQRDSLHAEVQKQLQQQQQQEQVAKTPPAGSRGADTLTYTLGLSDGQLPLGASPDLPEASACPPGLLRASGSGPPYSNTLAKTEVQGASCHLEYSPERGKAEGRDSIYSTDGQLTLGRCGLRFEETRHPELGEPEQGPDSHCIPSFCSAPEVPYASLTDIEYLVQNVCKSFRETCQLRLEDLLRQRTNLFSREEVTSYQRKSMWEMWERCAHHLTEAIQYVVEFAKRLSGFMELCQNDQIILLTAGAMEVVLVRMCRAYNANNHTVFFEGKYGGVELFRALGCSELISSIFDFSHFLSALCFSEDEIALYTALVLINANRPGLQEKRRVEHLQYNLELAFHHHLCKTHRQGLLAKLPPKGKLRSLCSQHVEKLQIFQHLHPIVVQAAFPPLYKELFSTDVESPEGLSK
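In this cell-based reporter format, copper sulfate (700 uM final) drives Gal4–ROR gamma fusion expression from a metallothionein promoter in Drosophila Schneider cells; compounds preincubated 1 hr, reporter read after 20 hr at ambient temperature.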
TDP1 cell noCPT: qHTS for Inhibitors of human tyrosyl-DNA phosphodiesterase 1 (TDP1): qHTS in cells in absence of CPT; Potency, µM (series often up to 46.2 µM), without a hit: top-dose activity change, negative = growth inhibition, actives largely listed as inhibitors; DT40 Tdp1-/- hTDP1 cells, no CPT, ATP luminescence, 48 h; 420,000 tested, 15% active; note: potency is the fitted concentration of half-maximal effect; nearly all actives have a fitted effect of over 55% in size
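A cellular qHTS used chicken DT40 cells lacking endogenous Tdp1 but carrying stably transfected human TDP1. Compounds were applied without camptothecin, and cell growth kinetics were judged by ATP-dependent luminescence after ≥48 hr.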
ELG1 repair inh: ELG1-dependent DNA repair inhibition. AID 504467. HEK293T ELG1-luciferase reporter, luminescence, 16 h; DNA damage induced by 5-fluorouridine. Potency, µM (titrated, usually from 46.1 µM), inactives show at the highest dose activity change, negative = inhibition, usual class: inhibitors. 330,000 tested, 2.3% active; note: potency is the fitted concentration of half-maximal effect; nearly all actives have a fitted effect of over 55% in size
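Quantitative HTS, concentration-response format. 2,000 cells/well co-treated with 5-fluorouridine and compound, 16 hr in 5% CO2 at 37 °C; ONE-Glo luminescence read after 30 min.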
Active calls of the source: *; ? = inconclusive; / = no result shown; [ ] = remark or other dose. Unless noted, calls come from the whole dose curve; as a rule, active = well fitted curve in the direction sought with a large enough effect; inconclusive = small, poorly fitted or top-dose-only effect, or another doubt; inactive = no such curve, though single readings can be large; an effect the other way counts as inactive or inconclusive. % is set by controls: 0 for no effect and ±100 for the full control effect.

SMILES | IL1B secr inh | Gal4-VP16 FLuc | DT40 TDP1 CPT | RORgamma inh | TDP1 cell noCPT | ELG1 repair inh
CC(=O)N1c2c(cc(Br)cc2S(=O)(=O)Nc2ccc(OC(F)(F)F)cc2)CC1C (stereo unspecified) | / | / | 18µM* | / | 15µM* | /
Cc1ccc(C(=O)c2cc(C)sc2NC(=O)CN2CCN(C(=O)c3ccco3)CC2)cc1 | -69* | ? | ? | -19% | 18µM* | ?
COCCn1c(SCC(=O)Nc2ccc3[nH]c(=O)[nH]c3c2)nc2ccccc21 | 14 | / | 5% | / | ? | -2%
CC(C)(C)OC(=O)NCCCC[C@H](NC(=O)c1nc[nH]c1C(=O)N[C@@H](CCCCNC(=O)OC(C)(C)C)C(=O)OC(C)(C)C)C(=O)OC(C)(C)C | -24 | -9% | 15µM* | ? | 23µM* | 9.2µM*
COC(=O)CC[C@H](N)C(=O)O | / | -7% | -3% | -4% | -28% | /
COc1ccc(CN(C(=O)CSc2nnc(-c3ccc(F)cc3)o2)c2ccc(F)cc2)cc1 | -18 | 7% | 23µM* | 26% | 21µM* | ?
O=C(CCO)c1ccc(O)cc1 | 3 | -2% | 3% | -21% | 0% | -13%
CCOC(=O)N1CCC(Nc2ccc3nnc(-c4ccccc4)n3n2)CC1 | -19 | 2% | ? | -22% | ? | -19%
CSc1nccc(-c2cc(Cl)c3c(c2)CC(CNC(=O)c2ccc(C)nc2)O3)n1 (stereo unspecified) | / | / | -6% | / | -4% | /
Cc1ccc(NC(=O)CSc2ccccc2)cc1S(=O)(=O)N1CCCCC1 | -26 | / | 15µM* | / | ? | -8%
COc1ccc(C(=O)Nc2ccc(N(C)Cc3ccccc3)c(C(=O)O)c2)cc1 | / | / | -1% | / | -1% | /
Cc1nn(CC(=O)Nc2ccc3c(c2)CCC3)c(C)c1[N+](=O)[O-] | 12 | / | -29% | / | -20% | 11%
COc1ccc(NC(=O)c2ccc(-c3c(C)noc3C)c3ccoc23)cc1 | 0 | / | ? | / | ? | /
COc1ccc(N(CC(=O)NCCOc2ccccc2)S(=O)(=O)c2ccc(C)cc2)cc1 | -22 | ? | ? | -43% | 21µM* | -15%
CCc1nnc2n1N=C(c1ccc(-c3cc(Cl)ccc3Cl)o1)CS2 | 0 | -23% | -26% | ? | ? | -10%
Cc1cc(C)cc(NC(=O)c2ccc(NC(=O)c3ccco3)cc2)c1 | / | 14% | 21µM* | 17% | ? | -30%
CCOc1ccc(S(N)(=O)=O)cc1-c1nc2c(C(C)(C)C)nn(C)c2c(=O)[nH]1 | ? | 5% | ? | 14% | ? | -11%
C(=N\Nc1nc(-c2ccccn2)nc2ccccc12)/c1ccccc1 | / | 0.5µM* | / | 0.089µM* | / | ?
CCOC(=O)C1CCCN(C(=O)Cn2ncc3c([nH]c4ccc(C)cc43)c2=O)C1 (stereo unspecified) | -15 | -17% | ? | -2% | ? | 2%
N#CC1=C(N)C(C#N)(C#N)C(c2cccnc2)C2CN(C(=O)OCc3ccccc3)CC=C12 (stereo unspecified) | -21 | -12% | 16µM* | ? | ? | ?
CCOC(=O)N1CCN(Cc2ccc3c(c2)CN(C(=O)c2ccc(C#CC(C)(C)O)o2)CCO3)CC1 | / | / | ? | / | 9.2µM* | /
CC(C)=NOCc1ccc(-c2cn([C@@H]3COC[C@@H]3O)nn2)cc1 | / | 5%[10 µM] | / | 3%[10 µM] | / | /
CC(C)C[C@H]1CN([C@@H](Cc2ccccc2)CN2CCC[C@@H]2CN2C(=O)C(=O)NC[C@@H]2Cc2ccc(O)cc2)C(=O)C(=O)N1CC1CCCCCC1 | -17 | / | ? | / | ? | /
Cc1ccc(S(=O)(=O)N2C[C@H]3[C@H]4C(=O)N(Cc5ccccc5)C(=O)[C@H]4CC(=O)[C@H]3[C@@H]2c2cccc3ccccc23)cc1 | -9 | / | ? | / | ? | /
O=C(CCl)Nc1cccc(S(=O)(=O)NC2=NCCC2)c1 | -99* | ? | 8.2µM* | ? | 6.5µM* | ?
SMILES | IL1B secr inh | Gal4-VP16 FLuc | DT40 TDP1 CPT | RORgamma inh | TDP1 cell noCPT | ELG1 repair inh
CSc1cccc(NC(=S)NN(C)C)c1 | 4 | 10µM* | ? | 3.2µM* | 18µM* | 17%
CCC(C)NC(=O)c1cc(-c2cccc(OC)c2)on1 (stereo unspecified) | / | / | 17% | / | -23% | /
O=C(Cc1cccc(NC(=O)C2CCCN(C(=O)C3CC3)C2)c1)Nc1ccc(C(=O)N2CCOCC2)cc1 (stereo unspecified) | -1 | / | 6% | / | -3% | /
O=C(c1cc(C(F)(F)F)cc(C(F)(F)F)c1)N1CCC2(CCN(Cc3nccs3)CC2)CC1 | / | -3% | ? | 9% | ? | /
O=[N+]([O-])c1ccccc1/C=N/n1c(-c2ccccc2)n[nH]c1=S | -2 | ? | 15% | ? | -25% | 2%
CCOc1ccccc1CNC(=O)CCc1c(C)nn(-c2ccc(N3CCCC3)nn2)c1C | / | / | ? | / | 21µM* | /
CCOC(=O)C1=C(C)N(C)C(=S)NC1c1ccc(Cl)cc1Cl (stereo unspecified) | -18 | 7.9µM* | ? | 7.1µM* | ? | -4%
Cc1nc(Nc2ccc(S(N)(=O)=O)cc2)sc1-c1ccccc1 | -80* | 11% | ? | 42% | 18µM* | ?
COc1ccc(-c2n[nH]c(=S)n2/N=C/C=C/c2ccccc2OC)cc1 | 0 | ? | ? | 7.1µM* | ? | -16%
CC1(C(=O)NS(=O)(=O)c2ccccc2OC(F)(F)F)CCN1C(=O)c1ccccc1 (stereo unspecified) | -2 | / | 2% | / | -3% | /
COc1ccc(S(=O)(=O)Nc2cc(Sc3ncn[nH]3)c(O)c3ccccc23)cc1 | / | 7.1µM* | / | 5µM* | / | 23µM*
O=C(c1ccc(-c2ccccc2)cc1)C1CCCN(C(=O)Cn2cncn2)C1 (stereo unspecified) | 16 | -5% | ? | 29% | ? | -5%
O=C(Nc1cccc(C(F)(F)F)c1)C1CCCN1S(=O)(=O)c1cccc2cccnc12 (stereo unspecified) | -7 | ? | 23µM* | ? | 16µM* | -16%
CN1CCC/C1=C1/C(=O)N(c2ccccc2)N=C1NC(=O)Nc1cccc(Cl)c1 | -12 | 9% | 8.2µM* | 28% | 15µM* | ?
CN1CCN(C(=O)c2cc3ccccc3[nH]2)CC1 | 9 | -1% | 6% | 10% | -16% | -1%
CC(=O)c1ccc(N2CCN(S(=O)(=O)c3ccc4c(c3)CC(C)N4C(C)=O)CC2)cc1 (stereo unspecified) | 50 | ? | 23µM* | ? | 7.3µM* | ?
